The values below come from PubChem BioAssay (NCATS).

Test [1] can be described thus: NCATS anti-infectives library activity on HEK293 viability as a counter-qHTS vs the C. elegans viability qHTS (AID 1745854).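 Further: HEK293 cells exposed to compounds for 24 hr before the viability read; on the % scale 0 is the no-effect control and ±100 the full control effect.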 A digest of the protocol:
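Cytotoxicity in human HEK293 cells is measured by ATP-dependent CellTiter-Glo luminescence following a 24 hr incubation with titrated library compounds at 37C. Top final concentration is 41.7 uM.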

The target in test [2] is Phospholipid hydroperoxide glutathione peroxidase GPX4 (Homo sapiens) (UniProt P36969). The test is described as follows: Primary qHTS Assay for Inhibitors of Recombinant Selenoprotein Glutathione Peroxidase 4 (GPX4) (AID 1845192). Further: nearly all actives have a fitted effect of over 65% in size. Further: potency means the concentration at half of the fitted maximal effect. On activity change, negative = inhibition: series mostly up to about 50 µM; on the % scale 0 is the no-effect control and ±100 the full control effect. An outline of the steps:
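GR-coupled assay: recombinant GPX4 preincubated 30 min with compound at room temperature; final 200 nM GPX4, 1 mM GSH, 0.5 mM cumene hydroperoxide, 0.5 mM NADPH, 100 nM GR, 0.01% BSA, pH 7.5 Tris. NADPH fluorescence (340/450 nm) read at 0 and 15 min.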
A general note: In qHTS, concentration-response curves come from the screen itself.

Test [3] can be described thus: Primary fluorescence-based thiol-reactive (MSTI) qHTS assay for identification of artifact compounds. (AID 1845221). Further: nearly all actives have a fitted effect of over 65% in size. Further: potency means the concentration at half of the fitted maximal effect. A digest of the protocol:
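One-hour, room-temperature, dark incubation of compound with 4 uM MSTI in PBS (pH 7.4, 2% DMSO) precedes a fluorescence read at 525 nm excitation, 598 nm emission; Hill-equation fitting yields concentration-response values.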

Test [4] deals with Nanoluciferase (engineered Oplophorus gracilirostris luciferase). The test is described as follows: Primary Nanoluciferase (NLuc) qHTS assay for identification of artifact compounds. (AID 1845222).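 Further: series mostly up to about 54 µM; 0% = DMSO and -100% = no enzyme.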 An outline of the steps:
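Diluted conditioned medium from NLuc-expressing S16 cells treated with compounds for 15 min at room temperature, then Nano-Glo substrate added; luminescence read after 5 min. Percent inhibition versus no-enzyme and DMSO controls fitted to 4-parameter Hill equation.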

A short description of test [5]: Primary redox qHTS assay for identification of artifact compounds. (AID 1845223).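 Further: 0% = DMSO and 100% = reference compound.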 A digest of the protocol:
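Amplex Red (25 uM) and HRP (250 mU/mL) in HBSS, with compounds for 15 min, then 250 uM DTT for 30 min, room temperature, dark. Fluorescence 525/598 nm read; normalized to DMSO and 10 uM DA3003; Hill fit.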

Test [6] has as its target Glutathione peroxidase 1 (Homo sapiens) (UniProt P07203). Description: Primary qHTS Assay for Inhibitors of Recombinant Selenoprotein Glutathione Peroxidase 1 (GPX1) (AID 1845191). Further: nearly all actives have a fitted effect of over 65% in size. Further: potency means the concentration at half of the fitted maximal effect. On activity, negative = inhibition: on the % scale 0 is the no-effect control and ±100 the full control effect. A digest of the protocol:
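GR-coupled assay: compounds preincubated 30 min at room temperature with GPX1, then reaction started with CHP; final 10 nM GPX1, 1 mM GSH, 0.5 mM CHP, 0.5 mM NADPH, 100 nM GR, 0.01% BSA, pH 7.5 Tris buffer. NADPH fluorescence (340/450 nm) read at 0 and 15 min.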

Test [7] deals with Luciferin 4-monooxygenase (Photinus pyralis) (UniProt P08659). The test is described as follows: Primary firefly luciferase (FLuc) qHTS assay for identification of artifact compounds. (AID 1845220).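 Further: series mostly up to about 54 µM; plate controls were DMSO vehicle for no effect and no enzyme for full effect; nearly all actives have a fitted effect of over 60% in size.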 An outline of the steps:
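D-luciferin and ATP (10 uM each, final) in Tris acetate buffer pH 7.6 were incubated with compounds for 15 min at room temperature. The reaction was started with 10 nM Photinus pyralis luciferase and luminescence read after 5 min. Percent inhibition was fitted to a 4-parameter Hill equation.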

SMILES strings stand for the structures. Unmarked numbers belong to inactive results. Results filed as inconclusive are left out. Activity calls are given as the source filed them. The call rests on the fitted dose curve; in most records, active means well fitted curve in the direction sought with a large enough effect; inconclusive means small, poorly fitted or top-dose-only effect, or another doubt; inactive means no such curve, though single readings can be large; an effect the other way counts as inactive or inconclusive. Where a SMILES comes first, the peptide text is derived from it. Bridges are numbered along the chain shown (N, C = ends).

Chain of Glutathione peroxidase 1 (Homo sapiens) (P07203 whole entry, looked up): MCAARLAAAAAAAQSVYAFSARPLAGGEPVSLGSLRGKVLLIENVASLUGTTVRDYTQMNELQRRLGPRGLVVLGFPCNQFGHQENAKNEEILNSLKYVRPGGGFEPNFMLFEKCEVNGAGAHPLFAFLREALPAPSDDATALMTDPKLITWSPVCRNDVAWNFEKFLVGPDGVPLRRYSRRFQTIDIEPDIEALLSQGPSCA
Chain of Phospholipid hydroperoxide glutathione peroxidase GPX4 (Homo sapiens) (P36969 whole entry, looked up): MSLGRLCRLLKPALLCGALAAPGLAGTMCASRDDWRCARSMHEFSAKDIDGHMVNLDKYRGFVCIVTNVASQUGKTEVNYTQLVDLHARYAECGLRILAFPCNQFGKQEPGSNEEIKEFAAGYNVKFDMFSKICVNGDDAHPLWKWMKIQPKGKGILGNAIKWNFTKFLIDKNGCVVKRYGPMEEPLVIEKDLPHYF

On to `CN(C)C(=O)Nc1cccc(-c2ccc(N(C)C)cc2)c1`, for which, in test [1], the outcome was inactive. The Potency result in test [2], in test [4] and in test [5] was “inactive” throughout. Besides, the Potency in test [3] is 2.67 µM (active).

As to `N#Cc1ccnc(Nc2cc(C3CCN(C4COC4)CC3)cc(N3CCC(F)(F)C3)n2)c1`, the Potency entry in test [6] was “inactive”.

With `CC(C)(C)CC(=O)OCC(=O)[C@@]12OC(C)(C)O[C@@H]1C[C@H]1[C@@H]3CCC4=CC(=O)C=C[C@]4(C)[C@@]3(F)[C@@H](O)C[C@@]12C`, the Potency result in test [6] and in test [2] was “inactive” each time.

On to `Cc1cc(-n2c(=O)[nH]c(=O)n(C)c2=O)ccc1Oc1ccc(S(=O)(=O)C(F)(F)F)cc1`, for which the Potency result in test [6] is “inactive”.

For `CCCCOC(=O)C(=O)Nc1cccc(-c2nn[nH]n2)c1`, the Potency entry in test [6] and in test [2] was “inactive” each time.

With `C[C@@H]1CN(CC(=O)N2CC(C)(C)c3ncc(Cc4ccc(F)cc4)cc32)[C@@H](CN2CCOC[C@H]2C)CN1`, the Potency result in test [6] and in test [2] was “inactive” throughout.

Take `CCCCCCCC(=O)CC[C@@H]1[C@@H](C/C=C\CCCC(=O)OC(C)C)[C@@H](O)C[C@H]1O`: the Potency entry in test [6] and in test [2] was “inactive” throughout.

Consider `C1CNCCN1`, for which the Potency entry in test [6] and in test [2] was “inactive” throughout.

For the molecule `CC(=O)O[C@H]1CC[C@@]2(C)C(=CC[C@H]3[C@@H]4CC[C@H](C(C)=O)[C@@]4(C)CC[C@@H]32)C1`, the Potency result in test [6] and in test [2] was “inactive” in each case.

On to `O=P(O)(O)OC(Cn1cncn1)(Cn1cncn1)c1ccc(F)cc1F`, for which the Potency entry in test [6] and in test [2] was “inactive” throughout.

Regarding `CCN1CCCC1CNC(=O)c1cc(S(=O)(=O)CC)ccc1OC` (stereo not drawn), the Potency entry in test [6] and in test [2] was “inactive” throughout.

In the case of `CN1CCN(CCCN2c3ccccc3Sc3ccccc32)CC1`, the Potency result in test [6] and in test [2] was “inactive” throughout.

Consider `OC(CN1CCCCC1)c1cc(-c2ccccc2)on1` (stereo not drawn), for which the Potency result in test [6] and in test [2] was “inactive” in each case.

As to `CN1CC(O)c2cc(N=NC(N)=O)c(O)cc21` (stereo not drawn), the Potency result in test [6] and in test [2] was “inactive” throughout.

As for `C[C@@H]1COCCN1c1cc(=O)n2c(n1)N(Cc1cncc(Cl)c1)[C@H](C(F)(F)F)CC2`, the Potency result in test [6] and in test [2] was “inactive” throughout.

With `CCCCCCCCCCCCCCCCCC(=O)OCCO`, the Potency result in test [6] and in test [2] was “inactive” throughout.

With `FC(F)(F)c1ccc(CNc2ccc(Cc3c[nH]c4ncc(Cl)cc34)cn2)cn1`, the Potency result in test [6] and in test [2] was “inactive” in each case.

On to `CCCOc1ccc2nc(NC(=O)OC)sc2c1`, for which the Potency result in test [6] and in test [2] was “inactive” throughout.

As for `CCC(c1ccccc1)c1noc(CCN(CC)CC)n1` (stereo not drawn), the Potency entry in test [6] and in test [2] was “inactive” each time.

`COc1ccc(C(=O)Nc2ccccc2CCC2CCCCN2C)cc1` (stereo not drawn): the Potency result in test [6] and in test [2] was “inactive” throughout.

For `Nc1c(CC(=O)O)cccc1C(=O)c1ccccc1`, the Potency entry in test [6] and in test [2] was “inactive” throughout.

For `C=C1CC2C3CCC4=CC(=O)C=C[C@]4(C)[C@@]3(F)[C@@H](O)C[C@]2(C)[C@@]1(O)C(=O)COC(C)=O` (stereo partly drawn), the Potency entry in test [6] and in test [2] was “inactive” throughout.

`NCCCNCCCCNC(=O)C(O)NC(=O)CCCCCCN=C(N)N` (stereo not drawn): the Potency result in test [6] and in test [2] was “inactive” each time.

For the molecule `NCCCC[C@H](NC(=O)[C@@H]1CCCN1C(=O)[C@@H]1CSSC[C@H](NC(=O)CNC(=O)CNC(=O)CN)C(=O)N[C@@H](Cc2ccc(O)cc2)C(=O)N[C@@H](Cc2ccccc2)C(=O)N[C@@H](CCC(N)=O)C(=O)N[C@@H](CC(N)=O)C(=O)N1)C(=O)NCC(N)=O` (H-GGGCYFQNCPKG-NH2; disulfide 4-9), the Potency result in test [6] and in test [2] was “inactive” in each case.

On to `OCC(O)COc1ccc(Cl)cc1` (stereo not drawn), for which the Potency entry in test [6] and in test [2] was “inactive” throughout.

`O=P(O)(O)OC(CO)CO`: the Potency result in test [6] and in test [2] was “inactive” throughout.

Turning to `O=C(Cn1cnnn1)N[C@@H]1C(=O)N2C(C(=O)O)=C(CSc3nncs3)CS[C@H]12`, in test [6], the Potency was 18 µM (active). In addition, the Potency entry in test [2] is “inactive”.

On to `CCOC(=O)[C@H](CCc1ccccc1)N[C@H]1CCCN2CCC[C@@H](C(=O)O)N2C1=O`, for which the Potency result in test [6] and in test [2] was “inactive” throughout.

As to `C/C(=C(/CCO)SSCC1CCCO1)N(C=O)Cc1cnc(C)nc1N` (stereo not drawn), the Potency entry in test [6] and in test [2] was “inactive” in each case.

`CC(C)(C)NC(=O)[C@H]1CC[C@H]2[C@@H]3CC=C4C=C(C(=O)O)CC[C@]4(C)[C@H]3CC[C@]12C`: the Potency entry in test [6] and in test [2] was “inactive” each time.

Take `CC(=O)O[C@H]1C[C@@H]2CC[C@@H]3[C@H](CC[C@@]4(C)[C@H]3C[C@H](N3CC[N+](C)(C)CC3)[C@@H]4OC(C)=O)[C@@]2(C)C[C@@H]1N1CC[N+](C)(C)CC1`: the Potency result in test [6] and in test [2] was “inactive” each time.

As for `CC(C(=O)O)c1ccc(C2CCCCC2)c2ccccc12` (stereo not drawn), the Potency result in test [6] is “inactive”. Moreover, in test [2], the Potency was 15.8 µM (active).

As for `CCOc1ccc(N=C(C)Nc2ccc(OCC)cc2)cc1`, the Potency result in test [6] and in test [2] was “inactive” throughout.

As to `CO[C@H]1[C@@H](O)[C@H](N)[C@@H](O[C@H]2O[C@H]([C@H](C)N)CC[C@H]2N)[C@H](O)[C@@H]1N(C)C(=O)CN`, the Potency entry in test [6] and in test [2] was “inactive” throughout.

For the molecule `CCN(CC)CCOC(=O)c1ccc(N)cc1Cl`, the Potency entry in test [6] and in test [2] was “inactive” throughout.

Regarding `NC(=O)c1cnc(N[C@@H]2CCCC[C@@H]2N)nc1Nc1cccc(-n2nccn2)c1`, the Potency entry in test [6] and in test [2] was “inactive” in each case.

For the molecule `O=S(=O)(O)Oc1ccc(C(c2ccc(OS(=O)(=O)O)cc2)c2ccccn2)cc1`, the Potency result in test [6] and in test [2] was “inactive” each time.

As to `O=P(O)(O)C(O)(Cc1cnc2ccccn12)P(=O)(O)O`, in test [6], the activity, negative = inhibition was -12.2% [at 0.4 µM]. In test [2], the activity change, negative = inhibition was 0.142% [at 0.409 µM].

As to `CCCN(CC)C(CC)C(=O)Nc1c(C)cccc1C` (stereo not drawn), the Potency result in test [6] and in test [2] was “inactive” throughout.

With `Cc1cccc(C)c1N(CCCc1cccnc1)C(=O)C(C)N` (stereo not drawn), the Potency result in test [6] and in test [2] was “inactive” in each case.

With `CC(CC(c1ccccc1)c1ccccc1)NC(C)(C)C` (stereo not drawn), the Potency result in test [6] and in test [2] was “inactive” in each case.

For `C=Cc1ccccc1`, the Potency entry in test [6] and in test [2] was “inactive” each time.

With `CCC(C)C(C(=O)OCC[N+](C)(CC)CC)c1ccccc1` (stereo not drawn), the Potency entry in test [6] and in test [2] was “inactive” each time.

Turning to `CO/N=C(\C(=O)N[C@@H]1C(=O)N2C(C(=O)OCOC(=O)C(C)(C)C)=C(/C=C\c3scnc3C)CS[C@H]12)c1csc(N)n1`, the Potency in test [6] is 4.53 µM (active); in test [2] it was 14.1 µM (active).

Take `O=C1C(c2[nH]c3ccc(S(=O)(=O)O)cc3c2O)=Nc2ccc(S(=O)(=O)O)cc21`: the Potency result in test [6] and in test [2] was “inactive” each time.

As for `CSCC[C@H](NC(=O)[C@H](Cc1ccc(OS(=O)(=O)O)cc1)NC(=O)[C@@H](N)CC(=O)O)C(=O)NCC(=O)N[C@@H](Cc1c[nH]c2ccccc12)C(=O)N[C@@H](CCSC)C(=O)N[C@@H](CC(=O)O)C(=O)N[C@@H](Cc1ccccc1)C(N)=O`, the Potency entry in test [6] was “inactive”. The Potency in test [2] was 15.8 µM (active).

Regarding `CC(C)=CCC[C@](C)(O[C@@H]1O[C@H](CO[C@@H]2OC[C@@H](O)[C@H](O)[C@H]2O)[C@@H](O)[C@H](O)[C@H]1O)[C@H]1CC[C@]2(C)[C@@H]1[C@H](O)C[C@@H]1[C@@]3(C)CC[C@H](O[C@@H]4O[C@H](CO)[C@@H](O)[C@H](O)[C@H]4O)C(C)(C)[C@@H]3CC[C@]12C`, the Potency entry in test [6], in test [2], in test [7], in test [3] and in test [4] was “inactive” throughout.

For the molecule `COc1cc2c(cc1NS(=O)(=O)c1ccc(Br)cc1C)n(C)c(=O)n2C`, the Potency entry in test [6], in test [2], in test [7], in test [3] and in test [4] was “inactive” in each case.

For `CC1OC2OC(=O)C3(C)CC4C5(CO5)C5=CC(=O)OC(C)(C)C5=CC(=O)C4(C)C(C1=O)C23` (stereo not drawn), the Potency result in test [6], in test [2], in test [7] and in test [4] was “inactive” each time. Also, in test [3], the Potency was 1.03 µM (active).

Consider `CCC(C)C(=O)Oc1cc(C)ccc1C1(COC(=O)C(C)C)CO1` (stereo not drawn), for which the Potency entry in test [6], in test [2], in test [7], in test [3] and in test [4] was “inactive” each time.
